The whole screen tested about 340,000 compounds, of which about 1,000 (0.29%) were called active. Cut-off read from the data, not from the text of the source: inconclusive = inhibition above about 29% without an active follow-up result; inactive = below that. A selection follows. Potency and affinity values are given separately.
Molecular target: Genome polyprotein (Dengue virus type 2 (strain 16681-PDK53)) (UniProt P29991)
Experiment: Dengue-2 NS5 methyltransferase inhibitors, primary screen, biochemical, confirmation dose response (AID 588689)
Details: Dengue-2 NS5 methyltransferase capping enzyme assay, at 25 µM, stronger effect = higher value
[1] = measured here: pilot screen replicate inhibition

Structure (SMILES) | inhibition | inhibition [1]
CCN(CC(=O)Nc1ccc2c(c1)OCCO2)S(=O)(=O)c1ccc(F)cc1 | -12.2% (inactive) | 
CCN(CC)S(=O)(=O)c1ccc(C(=O)NCCOC(=O)c2ccc(F)cc2F)cc1 | 8.01% (inactive) | 
COc1ccccc1NS(=O)(=O)c1ccc2c(c1)OCCO2 | -2.93% (inactive) | 
Cc1ccc(S(=O)(=O)N2CCCCC2)cc1C(=O)NCc1ccc(S(N)(=O)=O)cc1 | 4.65% (inactive) | 
COc1ccc(/C(O)=C2\C(=O)C(=O)N(CC3CCCO3)C2c2cc(OC)ccc2OC)cc1 (stereo not given) | -3.45% (inactive) | 
O=C(NCCC1=CCCCC1)c1cnc2n(c1=O)CCS2 | 3.21% (inactive) | 
COc1ccccc1C(=O)NC(=O)COC(=O)Cc1n[nH]c(=O)c2ccccc12 | 3.6% (inactive) | 
COc1ccc(NS(=O)(=O)c2cc([N+](=O)[O-])ccc2N/N=C\c2c(C)[nH]c3ccccc23)cc1 | -20.6% (inactive) | 
COc1ccc(S(=O)(=O)NCc2ccccn2)cc1Br | 2.64% (inactive) | 3.33%
CSC1=C(C#N)C(=O)NC(c2ccc(Cl)cc2)S1 (stereo not given) | -3.83% (inactive) | 
N#CC1=C(Nc2ccccc2Cl)SC(c2ccccc2O)NC1=O (stereo not given) | -11.1% (inactive) | 
Cc1cc(N2C(=O)C=CC2=O)c([N+](=O)[O-])cc1C | -13.6% (inactive) | 
Cc1c([N+](=O)[O-])cc(N2C(=O)C=CC2=O)cc1[N+](=O)[O-] | 8.16% (inactive) | 
COc1ccc(-c2ccc(NS(=O)(=O)c3ccc([N+](=O)[O-])cc3)cc2)nn1 | 5.43% (inactive) | 
COc1ccc(-n2nc(C(=O)NCC(=O)NCC3CCCO3)c3ccccc3c2=O)cc1 (stereo not given) | -4.8% (inactive) | -2.44%
Cc1ccc(C2(C(F)(F)F)NC(=O)N3N=C4CCCCCN4C3=C2C#N)cc1 (stereo not given) | 7.4% (inactive) | 
CCOc1ccc(/C=C2/SC(=S)N(CCC(=O)Nc3ccc(C(=O)O)cc3)C2=O)cc1 | -7.39% (inactive) | 
COc1ccc(/C=C2\SC(=S)N(CCC(=O)Nc3ccccc3C(=O)O)C2=O)cc1 | -2.62% (inactive) | 
CCc1ccc(/C=C2\SC(=S)N(CCCC(=O)Nc3ccc(C(=O)O)cc3)C2=O)cc1 | 17.8% (inactive) | 
Cc1ccc(/C=C2\SC(=S)N(CCCC(=O)Nc3ccccc3C(=O)O)C2=O)cc1 | 15.4% (inactive) | 
COc1ccc(/C=C2\SC(=S)N(CCCC(=O)Nc3ccccc3C(=O)O)C2=O)cc1OC | -34.8% (inactive) | 
COc1ccc(/C=C2/SC(=S)N(CCCC(=O)Nc3ccccc3C(=O)O)C2=O)cc1 | 12.5% (inactive) | 
COc1ccc(CNC(=O)COC(=O)C(CCSC)NC(=O)c2ccco2)cc1OC (stereo not given) | 0% (inactive) | 

Structure (SMILES) | inhibition | inhibition [1]
O=C(c1cc(C2CC2)nn1-c1ccccc1)N1CCN(Cc2ccccc2F)CC1 | -3.6% (inactive) | 
Cc1cc(C(=O)COC(=O)c2n[nH]c(=O)c3ccccc23)c(C)n1C(C)C | -4.04% (inactive) | 
CCOc1ccc(N(CC(=O)NC2CCCCC2C)S(=O)(=O)c2c(C)noc2C)cc1 (stereo not given) | -4.39% (inactive) | 
O=C1/C(=N\O)Cc2ccccc21 | -5.15% (inactive) | 
O=C1C(=NO)CCCc2ccccc21 | -3.23% (inactive) | 
O=C(O)CC1SC(N/N=C/c2ccc(Br)cc2)NC1=O (stereo not given) | 3.06% (inactive) | 
COc1ccc(OC)c(S(=O)(=O)N(C)CC(=O)N2CCCCC2)c1 | -7.78% (inactive) | 
CC(C)C1C(=O)N(Cc2cn(CCC3OCCO3)nn2)CCS(=O)(=O)N1Cc1ccc(-c2ccc(Cl)c(Cl)c2)cc1 (stereo not given) | -2.32% (inactive) | 
Cc1c(Br)c(O)c(Br)c(O)c1/C=N/n1c(-c2ccccc2)n[nH]c1=S | 21.5% (inactive) | 
Oc1ccc(/C=N/n2c(-c3ccccc3)n[nH]c2=S)cc1Br | 13.5% (inactive) | 
CN=c1scc(C)n1/N=C/c1cc(Br)c(O)c(Br)c1 | -1.49% (inactive) | 
Oc1c(Br)cc(Br)cc1/C=N/n1c(-c2ccccc2)n[nH]c1=S | -12.7% (inactive) | 
COc1ccccc1N1C(=O)CC(N2CCN(c3ccc(F)cc3)CC2)C1=O (stereo not given) | -6.31% (inactive) | 
O=C(CN(Cc1ccccc1Cl)C(=O)c1csnn1)NCc1ccc2c(c1)OCO2 | -1.47% (inactive) | 
Cc1nc2nc(-c3ccccc3)cn2nc1C | -1.38% (inactive) | 
Cc1ccc(-c2cn3nc(C)c(C)nc3n2)cc1 | -9.37% (inactive) | 
COc1ccc(C(=O)N(CC(=O)NC(C)(C)C)c2ccc3c(c2)OCCO3)cc1OC | -3.24% (inactive) | 
Cn1c(-c2ccccc2)cc(=NNS(C)(=O)=O)c2cc(S(=O)(=O)O)ccc21 | 7.43% (inactive) | 
Oc1ccc(CN2CCCCC2)nc1-c1ccccc1 | -3.27% (inactive) | 
Oc1ccc2ccccc2c1CN1CCCCC1 | -0.78% (inactive) | 
c1ccc(-c2ccc(-c3csnn3)cc2)cc1 | 0.69% (inactive) | 
COc1ccc(S(=O)(=O)Nc2ccc(O)c3ccccc23)cc1 | 70.6% (inactive) | 
CCOc1ccc(S(=O)(=O)Nc2ccccc2SC)cc1 | 6.41% (inactive) | 

Structure (SMILES) | inhibition | inhibition [1]
COc1ccc(S(=O)(=O)c2c(C)c(NS(=O)(=O)c3ccccc3)cc(C)c2O)cc1 | -5.22% (inactive) | 
CCOC(=O)c1ccccc1NS(=O)(=O)c1ccc(OCC)cc1 | -6.45% (inactive) | 
CC1(c2ccc(Cl)cc2)NC(=O)N(CC(=O)NCCC2=CCCCC2)C1=O (stereo not given) | -2.9% (inactive) | 
COc1ccc(-n2c(=S)[nH]c3cc(C(=O)Nc4cc(C(N)=O)ccc4OC)ccc3c2=O)c(OC)c1 | -13.4% (inactive) | 
COc1cc(N)c(Cl)cc1C(=O)OCC(=O)NC1CCCC1 | -6.23% (inactive) | 
CC(C)c1ccc(NC2CCCN(C(=O)CN3CCCC3=O)C2)cc1 (stereo not given) | -7.87% (inactive) | 
C=CCNC(=S)NNC(=O)c1csc(C)c1CC | 2.43% (inactive) | 
CCOc1ccc(NC(=O)CN(C)C(=O)C2=COCCO2)cc1OCC | -3.6% (inactive) | 
Nc1ccccc1Sc1ccc(C(=O)c2ccccc2C(=O)O)cc1[N+](=O)[O-] | 17.6% (inactive) | 
CC(=O)c1ccc(Sc2ccccc2)c([N+](=O)[O-])c1 | 3.06% (inactive) | 
COc1ccc(C(=O)c2coc(-c3ccccc3C(=O)O)c2C(=O)O)cc1 | 2.56% (inactive) | 
Cc1ccc(C(=O)c2coc3ccc(O)cc23)cc1 | 2.6% (inactive) | 
Cc1oc2c(c1C(=O)c1ccc(Cl)cc1)C(=O)C(=O)c1ccccc1-2 | 28% (inactive) | 
O=C(c1ccccc1)c1coc2c1C(=O)c1ccccc1C2=O | 6.1% (inactive) | 
Cc1ccc(C(=O)c2c[nH]cc2-c2ccccc2)cc1 | -3.21% (inactive) | 
Cc1ccc(C(=O)c2c(C)oc3c2C(=O)C(=O)c2ccccc2-3)cc1 | 21.1% (inactive) | 
O=C1c2ccccc2C(=O)c2c1oc(C(F)(F)F)c2C(=O)c1ccccc1 | -2.07% (inactive) | 
COc1ccc(C(=O)c2c(C(F)(F)F)oc3c2C(=O)c2ccccc2C3=O)cc1 | 9.03% (inactive) | 
CN1CCN(CCCNC(=O)Cn2ncc3c4ccccc4n(C)c3c2=O)CC1 | -0.7% (inactive) | 
CCOc1ccc(C(=O)Nc2cccc(NC(=O)c3cccs3)c2)cc1[N+](=O)[O-] | -6.19% (inactive) | 
COc1cc(OC)cc(C(=O)NCCCNC(=O)c2cccnc2)c1 | -1.78% (inactive) | 
Cc1nc(N2CCOCC2)[nH]c(=O)c1CCC(C)C | -3.29% (inactive) | 
CC(=C\C(=O)O)/C(=C\c1cccc2ccccc12)C(=O)O | -1.16% (inactive) | 

Structure (SMILES) | inhibition | inhibition [1]
CCn1c(=S)sc2c(=O)n(-c3ccccc3)c(SCC(=O)NCc3ccco3)nc21 | 2.42% (inactive) | 
CN1C[C@H]2CON(C)[C@H]2C[C@H]1c1cccc(-c2ccccc2)c1 | -6.62% (inactive) | -3.38%
COc1ccc(-n2c(-c3ccc(Br)cc3)nc(=S)c3c2CCCC3)cc1 | -4.74% (inactive) | 
CC(C)CCNC(=O)c1ccc(-n2cnc3cccnc32)cc1 | -2.72% (inactive) | 
COc1ccc2cc(CCNC(=O)CCc3ccccc3)c(=O)[nH]c2c1 | 0.89% (inactive) | 
O=C(Nc1ncn[nH]1)c1ccc(S(=O)(=O)N2CCOCC2)cc1 | -3.52% (inactive) | 
COc1ccc(C2=CC(=O)CC(C)(C)C2)cc1 | 2.79% (inactive) | 
CC1(C)CC(=O)C(C(c2cccnc2)C2C(=O)CC(C)(C)CC2=O)C(=O)C1 | 12.3% (inactive) | -0.765%
COC(=O)COc1ccc(NC(=O)C(c2ccccc2)c2ccccc2)cc1 | -6.79% (inactive) | 
COc1cccc(C(C2C(=O)CC(C)(C)CC2=O)C2C(=O)CC(C)(C)CC2=O)c1 | 23.1% (inactive) | 
CC1(C)CC(=O)C(C(c2ccc(F)cc2)C2C(=O)CC(C)(C)CC2=O)C(=O)C1 | -0.73% (inactive) | 
COC(=O)c1ccc(C(C2C(=O)CC(C)(C)CC2=O)C2C(=O)CC(C)(C)CC2=O)cc1 | -3.89% (inactive) | 
CC(=O)N(C)N(C)c1cc(C)nc(N)n1 | 0.78% (inactive) | 
Nn1cnnc1N/N=C/c1ccc(F)cc1 | 0.39% (inactive) | 
COc1ccc(CNc2ccc(S(N)(=O)=O)cc2)c(OC)c1OC | -2.41% (inactive) | 
CCOc1ccc(NC(=O)N2CCCC2C(=O)NCC2CCCO2)cc1 (stereo not given) | -7.19% (inactive) | 
O=C1CCCc2oc3c(c21)CCCC3 | 0.9% (inactive) | 
COCCN1C(=O)C(=O)/C(=C(/O)c2ccc3c(c2)OCCO3)C1c1ccc(C(=O)OC)cc1 (stereo not given) | 0.56% (inactive) | 
COc1ccc(-c2csc(NC(=O)CSc3n[nH]c(C)n3)n2)cc1 | -3.23% (inactive) | 
COc1ccc(-c2csc(NC(=O)CSc3nc(C)cs3)n2)cc1 | -6.77% (inactive) | 
COc1ccccc1C(C)NCC(=O)NCc1ccc(C)cc1 (stereo not given) | -3.92% (inactive) | 
Cc1nnc(SCC(=O)Nc2nnc(SCc3cccc(Br)c3)s2)s1 | 0.64% (inactive) | 
